From article PMC4336329 (PLoS ONE, 2015)
Among all 310,000 compounds or so, about 14,000 (4.5%) showed an effect of 50% or more. The effect is printed as a negative number. This is one part of a sample in which strong results are shown more often than they occur.

target: human ether-à-go-go-related gene (hERG) potassium channel (human, UniProt Q12809); assay: primary screen, population patch clamp on CHO cells stably expressing hERG; higher = less effect of the substance
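Note: peak tail current of the secondary pulse compared with the same well before compound.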

Chain of human ether-à-go-go-related gene (hERG) potassium channel (Q12809 whole entry, looked up): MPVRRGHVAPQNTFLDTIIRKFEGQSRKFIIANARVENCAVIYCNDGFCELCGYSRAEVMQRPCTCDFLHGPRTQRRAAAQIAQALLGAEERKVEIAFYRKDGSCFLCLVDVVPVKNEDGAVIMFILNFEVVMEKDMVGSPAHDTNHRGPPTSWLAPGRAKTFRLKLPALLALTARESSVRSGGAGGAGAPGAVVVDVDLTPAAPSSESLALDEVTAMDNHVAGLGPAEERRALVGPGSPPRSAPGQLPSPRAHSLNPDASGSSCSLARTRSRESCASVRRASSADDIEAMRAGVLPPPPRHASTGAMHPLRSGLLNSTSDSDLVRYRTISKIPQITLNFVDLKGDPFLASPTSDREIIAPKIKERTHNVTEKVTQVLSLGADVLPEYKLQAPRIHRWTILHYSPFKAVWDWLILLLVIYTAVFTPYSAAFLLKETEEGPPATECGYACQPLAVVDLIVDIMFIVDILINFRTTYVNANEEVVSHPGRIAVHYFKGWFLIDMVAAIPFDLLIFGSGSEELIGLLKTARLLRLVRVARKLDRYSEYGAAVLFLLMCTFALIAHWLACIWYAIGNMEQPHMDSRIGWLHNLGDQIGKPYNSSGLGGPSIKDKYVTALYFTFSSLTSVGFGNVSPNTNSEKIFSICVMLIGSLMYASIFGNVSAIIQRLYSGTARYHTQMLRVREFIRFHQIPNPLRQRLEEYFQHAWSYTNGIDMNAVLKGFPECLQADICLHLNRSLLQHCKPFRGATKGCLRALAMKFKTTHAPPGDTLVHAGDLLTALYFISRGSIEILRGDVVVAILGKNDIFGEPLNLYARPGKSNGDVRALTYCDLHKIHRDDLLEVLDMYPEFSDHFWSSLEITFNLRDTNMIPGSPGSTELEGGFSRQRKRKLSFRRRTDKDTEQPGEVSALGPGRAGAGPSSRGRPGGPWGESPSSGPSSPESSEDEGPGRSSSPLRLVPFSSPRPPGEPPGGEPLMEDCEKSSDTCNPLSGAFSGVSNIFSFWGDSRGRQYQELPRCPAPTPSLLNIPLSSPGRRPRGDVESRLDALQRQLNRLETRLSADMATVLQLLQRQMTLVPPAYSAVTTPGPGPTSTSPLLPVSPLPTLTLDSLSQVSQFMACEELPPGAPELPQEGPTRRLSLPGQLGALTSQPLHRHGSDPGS

| Compound | hERG current change (%, negative = inhibition) at 10uM [%] |
| --- | --- |
| CCOC(=O)N1CCC(Nc2c(N3CCN(c4cccc(C(F)(F)F)c4)CC3)c(=O)c2=O)CC1 | -76.8 |
| Cc1ccc(NC(=S)N(Cc2ccccc2)C(C)C)cc1 | 12 |
| c1ccc(CSc2ccc(-c3cccnc3)nn2)nc1 | 6.82 |
| CCCN(Cc1nnc(-c2ccccc2Cl)o1)C(=O)c1cc(S(=O)(=O)N2CCOCC2)ccc1F | -47.7 |
| CNC(=O)Oc1ccc2c(c1)C(=O)c1ccccc1CO2 | 6.76 |
| CC1=Nc2ccccc2N=C(NC(=O)CSC(=S)N2CCN(C)CC2)C1c1ccccc1 (stereo not shown) | -24.2 |
| CC1CC(NS(=O)(=O)c2cc3c4c(c2)CCN4C(=O)CC3)CC(C)(C)C1 (stereo not shown) | -63.1 |
| COC(=O)CN1C(=O)Nc2ccc(C)cc2C1c1ccccc1 (stereo not shown) | 14.3 |
| Cc1ccc(S(=O)(=O)N2CCCCC2)cc1NC(=O)COC(=O)C1CC2C=CC1C2 (stereo not shown) | -62 |
| CN(Cc1ccccc1)CC(O)COc1ccc(CNCc2cccnc2)cc1 (stereo not shown) | 1.13 |
| O=C(c1ccco1)N1CCN(CC(O)COc2ccc3oc4ccccc4c3c2)CC1 (stereo not shown) | -66.4 |
| COc1cc(/C=N/Nc2nc(=O)[nH]nc2C)ccc1O | 4.93 |
| CN(CC(=O)NC1CCN(Cc2ccccc2)CC1)S(=O)(=O)c1ccc(Cl)s1 | -67.9 |
| CCCN(CCC)CCCNC(=S)Nc1ccc2nc(N3CCN(C)CC3)cc(C)c2c1 | 8.86 |
| CNc1c(NS(=O)(=O)c2ccc(F)c(Cl)c2)c(=O)oc2ccccc12 | 3.54 |
| COc1ccccc1-c1coc2cc(O)cc(O)c2c1=O | 9.89 |
| Cn1c(SCc2ccccc2C#N)nnc1-c1ccncc1 | 7.11 |
| CCOC(=O)C1(Cc2ccccc2)CCN(CC2CC=CCC2)CC1 (stereo not shown) | -54.9 |
| Cc1cc(C)c(C)c(S(=O)(=O)N2CCC(C(=O)NCC(c3ccccc3)N(C)C)CC2)c1C (stereo not shown) | -48.9 |
| COc1ccccc1NC(=O)c1ccc(-c2ccccc2[N+](=O)[O-])o1 | 26.7 |
| Nc1c(Cl)cc(-c2cn(CCC(=O)O)c(-c3ccc(Cl)nc3)n2)cc1Cl | 20.4 |
| CCc1ccc(-c2nc(C(N)=O)c3[nH]c(=O)n(-c4ccccc4OC)c3n2)cc1 | -0.102 |

| Compound | hERG current change (%, negative = inhibition) at 10uM [%] |
| --- | --- |
| O=C(O)C(=O)O.c1ccc(CC2CCN(Cc3ccccn3)CC2)cc1 | -23.1 |
| Cc1cc(C)n2nc(C(=O)N/N=C/c3ccccc3C)nc2n1 | 4.85 |
| O=C(CN1CCN(S(=O)(=O)c2ccccc2)CC1)N1CCCCC1 | 10.8 |
| CO/N=C(\C(=O)O)c1csc(NN=C(C)C)n1 | 16.2 |
| CCOc1ccc(NC(=S)NCCCN2CCOCC2)cc1 | 10.7 |
| Cc1ccc(NC(=O)CSCC(=O)OC(C)C(=O)Nc2ccc(S(N)(=O)=O)cc2)c(C)c1 (stereo not shown) | 5.08 |
| CCOC(=O)C1SC2(C(F)(F)C(F)F)CC1(O)c1c(c(OC)c3occc3c1OC)O2 (stereo not shown) | -3.47 |
| Cc1cc(N2CCN(C(=O)c3ccco3)CC2)c2ccccc2n1 | -71.8 |
| Cc1ccc(N2CC(C(=O)NC3CC3)CC2=O)cc1Cl (stereo not shown) | 10 |
| Cc1ccc(S(=O)(=O)N2CCC(C(=O)N3CCC[C@H]3C(=O)NCC(C)C)CC2)cc1 | 13.8 |
| CCCCCC1CC(CC(=O)Nc2nncs2)C(=O)O1 (stereo not shown) | -8.91 |
| O=[N+]([O-])c1ccc(C2(O)CN(c3ccccc3)C3=[N+]2CCS3)cc1.[Br-] (stereo not shown) | -60.8 |
| CCCNC(=O)c1onc(CS(=O)(=O)c2cccc(OC)c2)c1C(=O)NCCC | -12.5 |
| CC(C)(C)OC(=O)N1C[C@H](O)C[C@H]1C(=O)OCC(=O)c1ccc([N+](=O)[O-])cc1 | -63.4 |
| Cl.c1ccc(COc2ccccc2CNC23CC4CC(CC(C4)C2)C3)cc1 | -83.6 |
| CCN(CC(=O)NCc1ccc(Cl)cc1)C(=O)CCc1ccccc1 | -58.7 |
| CCNC(=S)N1CCN(CC(=O)Nc2ccc(Br)cc2)CC1 | -61.4 |
| O=S(=O)(c1ccccc1)N1CCC(n2cnc3ccccc32)CC1 | -64 |
| O=S(=O)(c1ccccc1)N1CCN(C/C=C/c2ccccc2)CC1 | -22 |
| COc1ccc(CCN2C(=O)c3ccccc3NC2c2cc(Cl)c(O)c(OC)c2)cc1 (stereo not shown) | -4.85 |
| COc1ccc(C2Nc3ccccc3C(=O)N2c2ccccc2)cc1CN1CCOCC1 (stereo not shown) | -26.7 |
| Oc1ccc(N2CCN(c3ccnc4cc(Cl)ccc34)CC2)cc1 | -22.7 |

| Compound | hERG current change (%, negative = inhibition) at 10uM [%] |
| --- | --- |
| CCCC(=O)OC(C(=O)Nc1cc(C(F)(F)F)ccc1Cl)c1ccccc1 (stereo not shown) | -9.58 |
| CCN1CCN(c2ncc(C(=O)Nc3ccccc3C(=O)OC)c3ccccc23)CC1 | -47.2 |
| CC1=NN(c2ccccc2)C(=O)C1/C=C1\C(=O)NC(=O)N(c2cc(C)cc(C)c2)C1=O (stereo not shown) | 6.47 |
| Cc1c(C(=O)N2CCN(Cc3ccc4c(c3)OCO4)CC2)sc2ncnc(N3CCN(c4ccccc4)CC3)c12 | 7.82 |
| CCOc1ccc(-c2noc(CCC(=O)O)n2)cc1 | -1.59 |
| O=C(COC(=O)C1CCC(=O)N1)Nc1ccc(Br)cc1 (stereo not shown) | 12 |
| O=c1c(-c2nnc(SCc3ccc(Cl)c(Cl)c3)o2)cccn1Cc1ccccc1 | 1.6 |
| COc1ccc(O)c(CN2CCCC(C(=O)c3sccc3C)C2)c1 (stereo not shown) | 9.89 |
| O=C(c1ccc(F)c(F)c1)N1CCCc2ccccc21 | 0.0993 |
| CCOCCCNC(=S)N(CCN(CC)CC)Cc1cc2cc3c(cc2[nH]c1=O)OCCO3 | 7.75 |
| O=C(c1ccc(Br)cc1)N1CCCc2ccccc21 | -6.19 |
| COc1ccc(C(=O)NC(=S)Nc2ccc3[nH]c(=O)[nH]c3c2)c(OC)c1 | 5.35 |
| CC(C)c1ccc(NC(=O)CCS(=O)(=O)c2cccc3nonc23)cc1 | 1.81 |
| O=C(Nc1ccccc1Cl)N1CCN(c2ccc3nncn3n2)CC1 | -23.2 |
| CN1CCN(c2ccc(NC(=O)c3ccco3)cc2Cl)CC1 | -16.8 |
| O=C(Nc1cccc(Cl)c1)Nc1ccccc1NS(=O)(=O)c1cccs1 | 24 |
| COc1ccc(NC(=O)CN(C)C2CCCCC2)cc1Cl | -55 |
| Cc1ccc(NC(=O)/C(=C\c2cccs2)NC(=O)c2ccccc2)cc1 | -3.84 |
| COc1ccc(-n2c(SCC(=O)NNC(=O)c3ccccc3C)nnc2-c2ccncc2)cc1 | -7.21 |
| COc1ccc2nc(NCCCNC(=O)c3cc(OC)c(OC)c(OC)c3)c(C#N)cc2c1 | -11 |
| O=C(N/C(=C/c1cccs1)C(=O)N1CCCC1)c1ccccc1 | 6.44 |
| COc1ccccc1CNc1ncnc2cc(OC)c(OC)cc12 | -32 |

| Compound | hERG current change (%, negative = inhibition) at 10uM [%] |
| --- | --- |
| CC(C)N(CCCNC(=O)C1CCN(C(=O)c2cc3sccc3n2C)CC1)Cc1ccccc1 | -23.2 |
| Cc1cccc(NC(=O)OC2CN3CCC2CC3)c1 (stereo not shown) | -9.77 |
| CC1CCN(CC(=O)n2c3c(c4ccccc42)CCCC3)CC1.Cl | 0.546 |
| Cc1nnc(NC(=O)c2ccc(-c3ccc([N+](=O)[O-])cc3)o2)s1 | -11.7 |
| O=C(c1cccc(S(=O)(=O)NCc2ccccc2)c1)N1CCN(c2ccc(F)cc2)CC1 | -58.1 |
| O=C(NCCCN1CCOCC1)c1ccc(CS(=O)(=O)c2ccc(Br)cc2)o1 | -6.32 |
| Cc1ccccc1-n1c(-c2ccoc2)nc2ccccc2c1=O | 6.09 |
| CCC1(C)NC(=O)N(CC(=O)N2CCC(Cc3ccccc3)CC2)C1=O (stereo not shown) | 3.65 |
| CCNS(=O)(=O)c1ccc(CCC(=O)NCc2ccc(C)cc2)cc1 | -53.1 |
| COc1ccc(CC(=O)NCc2nnc(SCC(=O)Nc3nccs3)n2C)cc1 | 17.3 |
| Cc1nc(NC(=O)C(Cl)Cl)sc1C(=O)N(C)C | 5.44 |
| COc1ccccc1C(=O)OCC(=O)Nc1ccc(Cl)cn1 | 10.1 |
| COc1ccccc1CNC(=O)C(=O)c1cn(CC(=O)N2CCCC2)c2ccccc12 | 15.1 |
| COc1ccc(NC(=O)CN2CCN(Cc3ccccc3)CC2)cc1 | -52.8 |
| COc1ccccc1NC(=O)C1CCCN(c2nc(C)cc(C)n2)C1 (stereo not shown) | -10 |
| CN1CCN(c2ccc(S(=O)(=O)N3CCCCC3)cc2NC(=O)/C=C/c2ccc(Cl)c([N+](=O)[O-])c2)CC1 | -17.4 |
| CN(C)S(=O)(=O)N1CCN(CC(=O)Nc2ccc(F)cc2)CC1 | -69.7 |
| Cc1cccc(CN2CCCC(C(=O)c3ccc(C(F)(F)F)cc3)C2)n1 (stereo not shown) | -68.2 |
| CN1CCN(S(=O)(=O)c2cccc(C(=O)Nc3cccc(S(N)(=O)=O)c3)c2)CC1 | 12.8 |
